Sampled rows, rich in hits. Any-hit rate of the full collection: about 12%.
G9a block: blocks human histone lysine methyltransferase G9a; hit rate 8.8% among 350,000; AID 504332; G9a H3K9 monomethylation, AlphaScreen, 2 h; Q96KQ7; Potency, µM (highest dose often 102 µM), hits mostly inhibitors; further: nearly all actives have a fitted effect of over 75% in size
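Step 1: enzyme (final 20 nM) with compound, 15 min RT. Step 2: substrate peptide 500 nM and SAM 20 uM, 2 h RT. Step 3: anti-H3K9me1 antibody and AlphaScreen beads, 10 min, then plate read.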
BAZ2B block: blocks human BAZ2B; Potency, µM (titrated, usually from 114 µM), most hits filed as inhibitors; AlphaScreen BAZ2B-H3K14Ac peptide displacement; AID 504333; hit rate 4.4% among 360,000; further: nearly all actives have a fitted effect of over 60% in size
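AlphaScreen luminescence quantifies BAZ2B engagement of H3K14Ac peptide; the protein and biotinylated peptide are both at 50 nM final, buffer PBS pH 7.4 with 0.01% Tween-20, all steps at room temperature.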
JMJD2A Tudor: JMJD2A Tudor domain (human) inhibition. O75164. AlphaScreen JMJD2A-Tudor / H3K4me3 peptide binding. Potency, µM (titrated, usually from 114 µM), hits mostly inhibitors. hit rate 4.4% among 390,000; further: nearly all actives have a fitted effect of over 50% in size
HP1b binding inh: blocks HP1-beta chromodomain binding to methylated histone tails; P83916; AlphaScreen HP1-beta / biotin-H3K9me3 peptide binding; Potency, µM (titrated, usually from 114 µM), hits mostly inhibitors; hit rate 0.56% among 390,000; AID 540317; further: nearly all actives have a fitted effect of over 70% in size
Target sequence (P83916 whole entry, looked up): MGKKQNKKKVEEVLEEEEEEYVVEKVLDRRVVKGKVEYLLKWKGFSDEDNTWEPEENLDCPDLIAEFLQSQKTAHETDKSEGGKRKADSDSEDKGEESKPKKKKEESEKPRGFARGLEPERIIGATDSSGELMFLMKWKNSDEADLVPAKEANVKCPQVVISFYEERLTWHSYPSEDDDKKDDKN
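AlphaScreen: HP1-beta (50 nM) preformed 30 min with biotin-H3(1-18)K9me3 peptide (50 nM) in PBS pH 7.4, 0.01% Tween-20. Compound added for 30 min at RT, then streptavidin donor/nickel chelate acceptor beads (10 ug/mL) for 30 min.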
PLK1 PBD block: blocks phosphopeptide binding to human PLK1 polo-box domain; P53350; hit rate 2.8% among 360,000; AID 720504; Plk1 PBD binding of FITC phosphopeptide, fluorescence polarization; Potency, µM, most hits filed as inhibitors; further: series mostly up to about 57 µM; nearly all actives have a fitted effect of over 65% in size
PI5P4K alpha inh: inhibitors of human PI5P4K alpha | PI5P4Kalpha enzyme, ADP-Glo luminescence, 60 min; active compounds read low | hit rate 1.2% among 330,000 | AID 652105 | max response, % | P48426; active means max response of -50% or lower; inconclusive means between -30% and -50%; inactive means -30% or higher; further: value at the top dose of about 77 µM
Target sequence (P48426 whole entry, looked up): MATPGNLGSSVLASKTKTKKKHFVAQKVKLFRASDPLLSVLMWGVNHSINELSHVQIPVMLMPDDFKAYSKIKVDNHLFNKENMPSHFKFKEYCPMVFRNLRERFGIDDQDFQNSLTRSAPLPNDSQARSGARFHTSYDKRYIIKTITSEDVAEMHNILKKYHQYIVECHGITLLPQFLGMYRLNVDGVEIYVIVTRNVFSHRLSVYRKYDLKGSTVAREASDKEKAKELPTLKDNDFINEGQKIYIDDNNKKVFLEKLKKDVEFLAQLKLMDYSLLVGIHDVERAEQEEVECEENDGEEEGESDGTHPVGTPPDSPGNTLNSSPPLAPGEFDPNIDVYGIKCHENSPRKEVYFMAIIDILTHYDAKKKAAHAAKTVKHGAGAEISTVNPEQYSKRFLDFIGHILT
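qHTS, 1536-well: enzyme/substrate mix, compound by pin tool, 5 microM ATP final; RT 60 min; ADP-Glo reagents 1 (45 min) then 2 (30 min); luminescence.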
Hits are given with their value; - = inactive; ? = inconclusive; . = no result shown; ! = not confirmed by another sample; [ ] = dose if it differs, or a comment. Unless noted, the call rests on the fitted dose curve; in most records, active means well fitted curve in the direction sought with a large enough effect; inconclusive means small, poorly fitted or top-dose-only effect, or another doubt; inactive means no such curve, though single readings can be large; an effect the other way counts as inactive or inconclusive.

SMILES | G9a block | BAZ2B block | JMJD2A Tudor | HP1b binding inh | PLK1 PBD block | PI5P4K alpha inh
CCCCN1C(=O)C(CC(=O)NCCN2CCOCC2)CC(C(=O)N2CCCCCC2)=C1C (stereo not given) | . | . | . | . | - | -
O=C(CCCN1C(=O)/C(=C/c2cccc(Br)c2)SC1=S)Nc1ccccn1 | ? | ? | ? | 8.9µM | - | -
Cc1cc(SCC(=O)OCC(=O)N(CCC#N)c2ccccc2)nc2ccccc12 | - | - | - | - | - | -
CC(OC(=O)c1ccc2c(c1)OCO2)C(=O)NC1CCCCC1C (stereo not given) | 28µM | - | - | - | - | -
COc1ccc(NC(=O)CSc2nnc(C)c3ccccc23)cc1 | 50µM | - | - | - | - | -
C/C=C(\C)C(=O)O[C@@H]([C@H](O)c1cc2ccc(=O)oc2cc1OC)C(C)(C)O | -[2.33 µM] | - | - | - | - | -
NS(=O)(=O)c1ccc(N/N=C/c2ccccc2C(=O)O)c([N+](=O)[O-])c1 | - | - | - | - | - | -
COc1ccc(CN2CCNC(=O)C2CC(=O)N(C)C2CCCCC2)cc1OC (stereo not given) | . | . | . | . | - | -
O=C1CN(CC(=O)N2CCCCC2)c2ccccc2O1 | ? | - | - | - | - | -
CC(NC(=O)C12CC3CC(C)(CC(C)(C3)C1)C2)c1ccncc1 (stereo not given) | - | - | - | - | - | -
CCNc1nc(-c2ccc(OC(F)F)cc2)c(C)s1 | 40µM | - | - | - | - | -
O=C(CCCN1C(=O)CSc2ncccc21)N1CCN(Cc2ccccc2)CC1 | 35µM | - | - | - | - | -
O=C1C2C3C=CC(C3)C2C(=O)N1CCCCCCN1C(=O)C2C3C=CC(C3)C2C1=O (stereo not given) | - | ? | - | - | - | -
COc1cc(NC(=O)c2cc3c(=O)oc4ccc(C)cc4c3s2)cc(OC)c1OC | - | - | - | - | . | .
COc1cccc(-n2nnc3c(sc4nc(C)cc(C)c43)c2=O)c1 | - | - | - | - | . | .
O=C(c1cnc2n(c1=O)CCS2)N1CCc2ccccc21 | - | - | - | - | - | -
Cc1ccc(N2C(=O)CS(=O)(=O)C23C(=O)Nc2ccccc23)cc1C (stereo not given) | 16µM | - | - | - | . | .
COc1ccc(-n2c(=O)c3ccccc3n(CC(=O)Nc3cccc(OC)c3)c2=O)cc1 | - | - | -[11.4 µM] | - | - | -
O=S(=O)(c1ccccc1)c1nnn2c1nc(NCc1ccccc1)c1sccc12 | - | - | - | - | . | .
S=C(N=Nc1ccccc1)NNc1ccccc1 | 10µM | 35µM | 25µM | 16µM | - | -
CCn1c(SCC(=O)c2ccc(O)c(O)c2)nnc1-c1ccc(C)cc1 | -[2.33 µM] | ? | 28µM | - | - | ?
C/C(=N\Nc1ccc([N+](=O)[O-])cc1[N+](=O)[O-])c1ccc(-n2nncc2C(C)(C)C)cc1 | 7.1µM | ? | ? | ? | - | -
CC(C)(C)C1CCc2c(sc(NC(=O)CCC(=O)O)c2C(=O)Nc2ccccc2C(F)(F)F)C1 (stereo not given) | ? | 50.1µM | 56.2µM | - | . | .
CC(=O)O[C@@H]1[C@@H](O)CN[C@@H]1Cc1ccccc1 | . | . | - | - | . | .
COC(=O)C1=C2SC(C)C(=O)N2C(N)=C(C#N)C1c1cc(OC)c(OC)c(OC)c1 (stereo not given) | ? | - | - | - | - | ?
SMILES | G9a block | BAZ2B block | JMJD2A Tudor | HP1b binding inh | PLK1 PBD block | PI5P4K alpha inh
Cc1cc2c(n1-c1ccc(C(=O)NCc3ccccc3Cl)cc1)CCCC2 | - | - | - | - | . | .
CC(NCC(O)COc1ccccc1)C1COc2ccccc2O1 (stereo not given) | - | - | - | - | - | -
CC(C#N)Sc1ccc(S(=O)(=O)N(C)C2CCCCC2)cn1 (stereo not given) | ? | - | - | - | - | -
Cc1cc(NC(=O)CCS(=O)(=O)c2cc(Br)cc3c2N(C(=O)C2CC2)CC3)ccc1Br | - | - | - | - | . | .
CNC(=S)N(Cc1ccco1)Cc1cc2cc(OC)ccc2[nH]c1=O | . | - | - | - | - | -
O=C(c1cnccn1)N1CCC2(CCCN(Cc3nccs3)C2)CC1 | -[12.7 µM] | . | . | . | . | .
N#CCCN1CCN(C(=S)c2ccc(-c3ccc(Cl)cc3)o2)CC1 | ? | 39.8µM | 44.7µM | ? | ? | -
CCn1c(=O)c([N+](=O)[O-])c(NCCN(C)C)c2ccccc21 | 56.2µM | - | - | - | - | -
COc1ccc(OC)c(Nc2nc(NCCCN(C)C)nc(N)c2[N+](=O)[O-])c1 | 45µM | 32µM | 35µM | - | - | -
Cc1ccc(O)c(CNn2cnnc2)c1 | - | - | - | - | - | .
CCNc1cccc(S(=O)(=O)N2CCN(S(=O)(=O)c3ccc4c(c3)OCCO4)CC2)c1 | . | . | - | . | . | .
O=C(N/N=C/c1ccccn1)C(O)c1ccccc1 (stereo not given) | 0.71µM | ? | - | - | - | -
COCC(C)n1c(SCC(=O)c2cc(C)n(C)c2C)nc2ccccc2c1=O (stereo not given) | 40µM | 50µM | ? | - | - | -
Cc1ccc(-c2cn(-c3ccccc3)c(SCC(N)=O)n2)cc1C | ? | 50µM | ? | - | - | -
O=C(CC1C(=O)NCCN1CC1CCCCC1)NCCCN1CCOCC1 (stereo not given) | . | - | - | - | - | -
COC(=O)CN1C(=O)[C@H]2[C@@H](c3ccc(C)o3)N3C(=O)CN(Cc4ccc(-c5ccccc5)cc4)C(=O)[C@@]3(C)[C@H]2C1=O | 40µM | - | - | - | - | -62
CC(C)NC(=O)C1CCN(c2nc3ccccc3nc2C(F)(F)F)CC1 | - | - | - | - | . | .
CC1CC(C)CN(c2ccc(-n3cnnn3)cc2[N+](=O)[O-])C1 (stereo not given) | ? | ? | ? | - | - | -
COc1ccc(S(=O)(=O)NCC(c2ccco2)N2CCOCC2)cc1OC (stereo not given) | 13µM | - | - | - | . | .
CC(C)CN1CCC2(CC1)CCN(C(=O)c1cccn1C)CC2 | -[12.7 µM] | . | . | . | . | .
COCCN(CCOC)Cc1c(O)ccc2c1O/C(=C\c1ccc(C)o1)C2=O | 1µM | ? | - | - | - | -
O=C1C2C3C=CC(C3)C2C(=O)N1CNc1ccc(O)cc1 (stereo not given) | 2.24µM | 44.7µM | . | . | . | .
COc1ccc(C=O)c(OCc2cn(CC(=O)c3ccc(O)cc3)nn2)c1 | . | . | 79µM | - | - | -
Cc1cccc(-n2ccnc2SCC(=O)N2CCCc3ccccc32)c1C | ? | 50.1µM | ? | - | - | -
CC(C)CN(C(=O)COC(=O)C(C)N1C(=O)c2ccccc2C1=O)c1c(N)n(Cc2ccccc2)c(=O)[nH]c1=O (stereo not given) | 35µM | - | - | - | - | -
SMILES | G9a block | BAZ2B block | JMJD2A Tudor | HP1b binding inh | PLK1 PBD block | PI5P4K alpha inh
CCOC(=O)c1ccccc1NC(=O)c1sc2ncn(CC)c(=O)c2c1C | ? | - | - | - | . | .
O=C(NC(=S)NC1CCCCC1)c1ccc(F)cc1 | -[12.7 µM] | ? | - | - | - | -
O=C(NCC(c1cccnc1)N1CCN(c2ccc(F)cc2)CC1)c1ccccc1 (stereo not given) | - | - | - | - | - | -
C=CCNc1nc(-c2ccc3c(c2)OCCO3)cs1 | . | . | ? | - | - | -
CC1CN(C(=S)SCC(=O)c2ccc([N+](=O)[O-])cc2)CC(C)O1 (stereo not given) | 14µM | ? | - | - | - | -
CCOc1ccc(S(=O)(=O)Nc2cc(SCC(=O)O)c(O)c3ccccc23)cc1 | ? | 50µM | 22µM | 13µM | 1.7µM | ?
